Hits are enriched below; roughly 1.1% of the tested compounds scored in any of these assays.
AmpC detergent: AmpC beta-lactamase inhibition with detergent present. P00811. AmpC hydrolysis of nitrocefin, absorbance 480 nm, 0.01% Triton. Potency, µM (series often up to 114 µM), actives largely listed as inhibitors. actives 0.041% (n = 370,000); further: nearly all actives have a fitted effect of over 25% in size
Target sequence (P00811 whole entry, looked up): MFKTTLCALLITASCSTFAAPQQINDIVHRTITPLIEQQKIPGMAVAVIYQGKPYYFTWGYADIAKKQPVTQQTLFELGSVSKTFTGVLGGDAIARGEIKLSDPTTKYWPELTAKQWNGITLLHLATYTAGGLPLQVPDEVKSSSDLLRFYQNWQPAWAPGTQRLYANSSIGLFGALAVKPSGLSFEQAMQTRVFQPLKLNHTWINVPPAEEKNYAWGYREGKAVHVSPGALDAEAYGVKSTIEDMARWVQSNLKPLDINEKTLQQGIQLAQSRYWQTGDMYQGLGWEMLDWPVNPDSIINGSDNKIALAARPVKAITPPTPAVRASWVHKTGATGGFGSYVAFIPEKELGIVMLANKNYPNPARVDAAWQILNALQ
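20 mM phosphate pH 7.0 + 0.01% (detergent screen) or 0.0001% Triton X-100; 5.3 nM AmpC reagent; cpd preinc 15 min RT; nitrocefin (800 uM stock) to start; A480 q20 s × 4 min; Activity was normalised to no-enzyme and no-compound control wells.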
AmpC inh no detg: AmpC beta-lactamase inhibition without detergent | P00811 | AmpC nitrocefin hydrolysis, absorbance 480 nm, 0.0001% Triton | Potency, µM (highest dose often 57.1 µM), most hits filed as inhibitors | actives 0.52% (n = 330,000) | AID 485341; further: nearly all actives have a fitted effect of over 20% in size
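20 mM phosphate pH 7.0 + 0.01% (detergent screen) or 0.0001% Triton X-100; 5.3 nM AmpC reagent; cpd preinc 15 min RT; nitrocefin (800 uM stock) to start; A480 q20 s × 4 min; Activity was normalised to no-enzyme and no-compound control wells.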
Vaccinia Venus: vaccinia inhibition (Venus reporter). Potency, µM (top dose mostly 36.5 µM), usual class: inhibitors. Vaccinia virus Venus reporter expression, fluorescence. actives 0.46% (n = 330,000). AID 720580; calls by dose curve; tested in A549 cells; further: nearly all actives have a fitted effect of over 30% in size
VACV mCherry inh: inhibitors of vaccinia virus infection (mCherry reporter signal). actives 0.63% (n = 310,000). AID 720579. Potency, µM (highest dose often 36.5 µM), actives largely listed as inhibitors. Vaccinia virus mCherry reporter infection, fluorescence; calls by dose curve; tested in A549 cells; further: nearly all actives have a fitted effect of over 35% in size
Large screens that a line does not name were inactive; ! = a repeat was not active. Unless noted, the call rests on the fitted dose curve; in most records, active means well fitted curve in the direction sought with a large enough effect; inconclusive means small, poorly fitted or top-dose-only effect, or another doubt; inactive means no such curve, though single readings can be large; an effect the other way counts as inactive or inconclusive.

O=C(Cc1ccc(OCCC2CCCCC2)cc1)NO	VACV mCherry inh inconclusive (no result: AmpC detergent, AmpC inh no detg)
O=C(COc1ccc(Cl)cc1)Nc1ncc([N+](=O)[O-])s1	Vaccinia Venus 10µM, VACV mCherry inh 11µM
O=C(C#Cc1ccccc1)Nc1cccc(F)c1	Vaccinia Venus inconclusive, VACV mCherry inh 3.5µM
Cc1cc2c(c(-c3cnccn3)c1)OC(CNC(=O)c1c(F)cccc1Cl)C2 (stereo not drawn)	none (no result: AmpC detergent, AmpC inh no detg)
NNC(=O)c1cccc(S(=O)(=O)Nc2cccc(C(F)(F)F)c2)c1	none (no result: Vaccinia Venus, VACV mCherry inh)
Cc1cccc(C(=O)NCC2Cc3cc(F)cc(-c4cnccn4)c3O2)n1 (stereo not drawn)	none (no result: AmpC detergent, AmpC inh no detg)
CC(C)(O)C#Cc1ccc(CN2CCc3nnc(CCNC(=O)c4ccco4)n3CC2)cc1	none (no result: AmpC detergent, AmpC inh no detg)
CCOC(=O)c1c(C)nc2sc3c(=O)n(-c4ccc(OC)cc4)cnc3c2c1-c1ccc(OC)cc1	none
O=C(CNC(=S)NC(=O)c1cccc([N+](=O)[O-])c1)c1ccccc1	AmpC inh no detg 12.6µM
COc1ccc(N2CCN(C(=O)CCNS(=O)(=O)c3cccs3)CC2)cc1	Vaccinia Venus 13µM, VACV mCherry inh inconclusive
CNC(=S)N/N=C/c1cn(CCOc2ccccc2OC)c2ccccc12	AmpC detergent inconclusive, Vaccinia Venus 7.08µM, VACV mCherry inh 4.47µM
O=C(CSc1nc2nn(-c3ccccc3)c(=O)c-2c2n1CCCCC2)Nc1ccc(F)c(F)c1	AmpC inh no detg 10µM (no result: AmpC detergent)
COc1ccc(OC)c(-c2cc(Cl)c3c(c2)CC(CNC(=O)c2cnn4cccnc24)O3)c1 (stereo not drawn)	none (no result: AmpC detergent, AmpC inh no detg)
O=S(=O)(NCc1nc(N2CCCC2)c2cc(Cl)ccc2n1)c1ccccc1OC(F)(F)F	none (no result: AmpC detergent, AmpC inh no detg)
CCC(C)c1ccc(NC(=S)NC2CCN(Cc3ccccc3)CC2)cc1 (stereo not drawn)	Vaccinia Venus 10µM, VACV mCherry inh inconclusive
Cn1c2ccccc2c2cc(/C=N/NC(=O)c3cc(O)ccc3O)ccc21	Vaccinia Venus inconclusive
O=C(CC(=O)c1ccccc1)Nc1cc(C(F)(F)F)ccc1Cl	AmpC inh no detg 25.1µM
COc1ccc(C(=O)NC(=S)Nc2ccc([N+](=O)[O-])cc2C)cc1OC	AmpC inh no detg inconclusive (no result: Vaccinia Venus, VACV mCherry inh)
COc1cc2c(NC3CCN(C)CC3)nc(N3CCCN(C)CC3)nc2cc1OCCCN1CCCCC1	Vaccinia Venus 3.55µM, VACV mCherry inh 3.98µM (no result: AmpC detergent, AmpC inh no detg)
Cc1cccc(NC(=O)CN2C(=O)S/C(=C\c3ccc(O)c([N+](=O)[O-])c3)C2=O)c1	none
Clc1ccccc1-c1cc(NCc2cccnc2)ncn1	none (no result: AmpC detergent, AmpC inh no detg)
CC(C)CC(=O)/C(=C/c1ccc(N(C)C)cc1)n1cncn1	none
CC(=O)n1cc(/C=N/NC(=O)c2ccc(Cl)cc2)c2ccccc21	none (no result: Vaccinia Venus, VACV mCherry inh)
O=C(CC1SC(=O)N(c2ccccc2)C1=O)Nc1ccc(Cl)cc1 (stereo not drawn)	none
CCOC(=O)c1c2c(n(C)c1C)C(=O)C(=O)c1ccc(Br)cc1-2	none (no result: AmpC detergent, AmpC inh no detg)
CCCCCCCCCCCCCCCCCCNc1ccn(C2OC(COP(=O)(O)OCC3OC(n4cc(F)c(=O)[nH]c4=O)CC3O)C(O)C2O)c(=O)n1 (stereo not drawn)	Vaccinia Venus inconclusive, VACV mCherry inh 0.32µM (no result: AmpC detergent, AmpC inh no detg)
O=C(CCl)N(c1ccccc1)c1c[nH]c2ccccc12	Vaccinia Venus inconclusive, VACV mCherry inh inconclusive
Cc1ccccc1OCc1nc2ccccc2c(=O)n1/N=C/c1c[nH]c2ccccc12	AmpC detergent inconclusive
CCc1ccc(NC(=O)C2=CC(c3cccs3)=NS(=O)(=O)N2C)cc1	AmpC inh no detg 17.8µM, VACV mCherry inh inconclusive
CC(NC(=O)C1CCOCC1)c1nnc2n1CCN(Cc1ccc3ccccc3c1)CC2 (stereo not drawn)	none (no result: AmpC detergent, AmpC inh no detg)
O=C1c2cccc3cc([N+](=O)[O-])cc(c23)C(=O)N1CCN1CCCC1	Vaccinia Venus inconclusive, VACV mCherry inh 0.316µM
Cc1ccc(C[n+]2ccccc2)cc1	AmpC detergent inconclusive
CCN(CC)c1ccc(NC(=O)c2cnn(CC)c2)cc1	none (no result: VACV mCherry inh)
O=C(Nc1ccc(Cl)c(Cl)c1)c1cccc(S(=O)(=O)NCc2cccnc2)c1	Vaccinia Venus inconclusive, VACV mCherry inh 28.2µM
CCCCCc1ccc(CC(=O)Nn2c(C)nc3ccccc3c2=O)cc1	none
CCCCCc1cc(=O)oc2c(C(CCN3CCCCC3)c3cc(OC)c(OC)c(OC)c3)c(OC)cc(OC)c12 (stereo not drawn)	Vaccinia Venus 16µM, VACV mCherry inh inconclusive
CCOC(=O)N1CCN(Cc2ccc3c(c2)CN(C(=O)c2noc4c2CCCC4)CCO3)CC1	none (no result: AmpC detergent, AmpC inh no detg)
CCSc1nnc(NC(=O)c2ccc(Br)s2)s1	none
COc1ccc(CN2CCCC(c3nc(-c4ccncc4)ncc3-c3ccccc3)C2)cc1OC (stereo not drawn)	none (no result: AmpC detergent, AmpC inh no detg)
COc1ccc(Cl)cc1NC(=O)NCCCl	Vaccinia Venus 10µM (no result: VACV mCherry inh)
CN1CCN(Cc2nc3ccccc3c(=O)n2Cc2nc(-c3cccc([N+](=O)[O-])c3)cs2)CC1	none
O=C1C(Cl)=C(NCc2cccnc2)C(=O)c2ccccc21	Vaccinia Venus 28µM, VACV mCherry inh inconclusive
CC(NC(=O)C1CCOCC1)c1nnc2n1CCN(Cc1ccc3cccnc3c1)CC2 (stereo not drawn)	none (no result: AmpC detergent, AmpC inh no detg)
O=C(CCc1cccnc1)NCC1Cc2cccc(-c3ncccn3)c2O1 (stereo not drawn)	none (no result: AmpC detergent, AmpC inh no detg)
NC(=O)CSc1nnc(-c2cc(-c3cccs3)nc3ccccc23)o1	Vaccinia Venus 1.6µM, VACV mCherry inh inconclusive
COc1cccc(/C=N/NC(=O)c2cc3cc([N+](=O)[O-])ccc3s2)c1O	AmpC detergent inconclusive, Vaccinia Venus inconclusive, VACV mCherry inh 5.01µM
OC[C@@H](O)C(O)[C@H](O)CO	none (no result: AmpC detergent, AmpC inh no detg)
CC(=O)c1c(NC(=O)c2ccccc2)[nH]c(-c2ccccc2)nc1=S	AmpC detergent inconclusive, AmpC inh no detg 22.4µM
O=[N+]([O-])c1cccc(NC(=S)N2CCN(S(=O)(=O)c3ccccc3)CC2)c1	AmpC inh no detg 22µM
COc1cc(C)c(CN2CCC3(CCC(CNC(=O)c4ccnn4C)O3)CC2)cc1C (stereo not drawn)	none (no result: AmpC detergent, AmpC inh no detg)
COc1ccc2c(c1)OC(C)CN(CCNC(=O)c1cccc(N3CCNC3=O)c1)C2 (stereo not drawn)	none (no result: AmpC detergent, AmpC inh no detg)
O=C(NC1CCCCC1)C(=O)c1c(-c2ccccc2)[nH]c2ccccc12	AmpC inh no detg 12.6µM
CC(C)OCCCNC(=O)c1c(N)n(Cc2cccs2)c2nc3ccccc3nc12	Vaccinia Venus 28µM (no result: VACV mCherry inh)
NC(=O)[C@@H]1CCCN1C(=O)c1cc(NC(=O)c2ccccc2)cc2ncn(C3CCCC3)c12	none (no result: AmpC detergent, AmpC inh no detg)
COc1cc(OC)c(OC)cc1CN1CCOc2ccc(CN3C[C@@H](C)O[C@@H](C)C3)cc2C1	none (no result: AmpC detergent, AmpC inh no detg)
COC(=O)/C(C)=C\CC12OC(C)(C)C3CC(C=C4C(=O)c5c(OC)c6c(c(CC=C(C)C)c5OC431)OC(C)(CCC=C(C)C)C=C6)C2=O (stereo not drawn)	Vaccinia Venus inconclusive, VACV mCherry inh 13µM (no result: AmpC detergent, AmpC inh no detg)
Cc1oc(-c2cccc(NC(=O)c3ccccn3)c2)nc1CNC(=O)c1ccc(C(F)(F)F)cc1	none (no result: AmpC detergent, AmpC inh no detg)
CCOc1ccc(CC(=O)NNC(=S)NC)cc1	none
CC(=O)Oc1c(-c2ccccc2)oc2c(CC=C(C)C)c3c(c(OC(C)=O)c2c1=O)C=CC(C)(C)O3	none (no result: AmpC detergent, AmpC inh no detg)
COc1ccc(N2CCN(C(=O)CN(CCc3ccccc3)S(C)(=O)=O)CC2)cc1	Vaccinia Venus inconclusive, VACV mCherry inh 1.8µM
O=S(=O)(Nc1cc(S(=O)(=O)N2CCOCC2)ccc1NCC1CCCO1)c1ccc(F)cc1 (stereo not drawn)	Vaccinia Venus inconclusive, VACV mCherry inh 2.24µM
